Cycloheximide cs: counter-screen for Shiga toxin inhibitors: cycloheximide protein synthesis inhibition | max response, % | cell reporter, cycloheximide protein synthesis inhibition counterscreen | 300,000 compounds, 12% hits; in the data active = max response mostly above about 13%, no sharp cut-off; inactive = mostly below about 14%; also: read at 38.3 µM for the half of the compounds with a filed dose; 0% is about no effect
FMDV inh: blocks foot and mouth disease virus. 410,000 compounds, 1.2% hits. FMDV antiviral cell-based qHTS. Potency, µM (highest dose often 57.9 µM), for the others: at the highest dose activity change, negative = inhibition, usual class: inhibitors; calls by dose curve; tested in HEK293T cells; also: read-out not given here; potency is read from the fitted curve at half-maximal effect; % is scaled to controls: 0 for no effect and ±100 for the full control effect; nearly all actives have a fitted effect of over 45% in size
Shiga inhibitor: inhibitors of Shiga toxin in Vero cells; Vero cells, Shiga toxin protein synthesis inhibition reporter; inhibition, % at 38.7 µM; 290,000 compounds, 9.2% hits; AID 2315; in the data active = inhibition mostly above about 28%, no sharp cut-off; inactive = mostly below about 43%; also: 0% is about no effect
Sm TGR inh: S. mansoni TGR enzyme inhibition | Q962Y6 | purified TGR, DTNB reduction, TNB absorbance 405 nm | Potency, µM (series often up to 114 µM), without a hit: at the top dose activity change, negative = inhibition, hits mostly inhibitors | 360,000 compounds, 3% hits | AID 485364; active = well fitted inhibition curve with a large enough effect; inconclusive = small, poorly fitted or top-dose-only effect; inactive = no such curve, though single readings can be large or run the other way; also: potency is read from the fitted curve at half-maximal effect; % is scaled to controls: 0 for no effect and ±100 for the full control effect; nearly all actives have a fitted effect of over 60% in size
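Kinetic colorimetric format: TGR-catalysed, NADPH-driven DTNB reduction monitored via TNB absorbance. Enzyme dispensed at 20 nM; compound exposure 15 min at room temperature before reaction start.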
* marks the source's active call; other numbers are inactive results; i = inactive; ? = inconclusive; nt = not tested or not shown. Compounds with a hit are over-represented: about 12% of the library has one in this group of screens.

SMILES	Cycloheximide cs	FMDV inh	Shiga inhibitor	Sm TGR inh
FC(F)(F)c1nc(-c2cccs2)ncc1-c1nnnn1-c1ccc(Cl)cc1	-2	11µM*	3	-7%
O=C(O)CC(CC(=O)Nc1ccc(-n2ccc(C(F)(F)F)n2)cc1)c1ccccc1 (stereo not given)	-3	-3%	3	6%
CCn1ncc(CNC(=O)CCCSc2nc(-c3ccco3)cc(C(F)(F)F)n2)c1C	-5	?	-7	40µM*
Cc1ncsc1CCOC(=O)c1ccc(N2CCOCC2)c([N+](=O)[O-])c1	27	-1%	58	-15%
COc1cc(/C=N/NC(=O)c2ccccc2)ccc1O	26*	31%	60*	-5%
COc1cc(Cl)c(C)cc1NC(=O)CCCN1C(=O)C(c2ccccc2)Oc2cccnc21 (stereo not given)	nt	-28%	nt	-6%
Cc1nc(NC(=S)NC(=O)c2ccccc2)sc1C(=O)N(C)C	22*	47%	34	-3%
CC(=O)N1CC[C@@H]2CC(=O)CC[C@@H]21	1	nt	i	nt
CCN(CC)c1ccc(N=Cc2ccc([N+](=O)[O-])o2)cc1	57*	-9%	139*	35µM*
O=C(Nc1cccc(C(F)(F)F)c1)c1ccc2nc(-c3ccco3)c(-c3ccco3)nc2c1	13	?	-27	3.5µM*
COc1cc(/C=N/NC(=O)c2cc(-c3ccccc3)nc3ccccc23)ccc1O	23*	2%	45*	6%
CCc1ccccc1NC(=O)Cn1cc(C(=O)c2ccc(Cl)cc2)c(=O)c2ccc(C)nc21	nt	-10%	nt	1%
COc1ccc(/C=N/NC(=O)c2cc(-c3ccccc3)nc3ccccc23)cc1O	11	-13%	21	-11%
CC(=O)c1c(C)[nH]c(C(=O)COC(=O)c2ccc3c(=O)n4c(nc3c2)CCC4)c1C	-1	4.5µM*	-10	3%
O=C(CCNC(=O)c1ccc([N+](=O)[O-])cc1)Nc1ccc(F)cc1	-4	-13%	-8	-14%
COc1ccc(NC(=O)C(NC(=O)/C=C\c2ccc3c(c2)OCO3)c2ccc(C)cc2)cc1 (stereo not given)	nt	12%	nt	0%
Brc1ccc2ncnc(NCc3ccco3)c2c1	13	14µM*	6	?
O=C(N/N=C1\CC2CC=CC12)c1ccc(O)cc1 (stereo not given)	30*	-8%	51*	4%
CC(=O)Nc1ccc(C=C(C(C)=O)C(C)=O)cc1	-1	32µM*	3	?
Cc1cc(C)c(NC(=O)C2CCN(c3nc4ccccc4n4cccc34)CC2)c(C)c1	nt	18%	nt	1%
COc1ccc(CCN2CCC(CNC(=O)c3cnn(-c4ccc(C)cc4)c3C3CCN(C(=O)OC(C)(C)C)CC3)CC2)cc1	nt	-4%	nt	-4%
COCCOC(=O)N/C=C\c1nc2ccccc2c(=O)[nH]1	-3	9%	22	1%
O=C(Nc1cccc(S(=O)(=O)N2CCCCC2)c1)c1ccc(OCC2CCCO2)cc1 (stereo not given)	6	?	45	-1%
CN(CC(=O)Nc1nc2ccccc2s1)S(=O)(=O)c1ccc(Cl)cc1	-3	-27%	-3	-22%
Cc1nc2cc(NCc3cc([N+](=O)[O-])ccc3O)ccc2n1Cc1ccccc1	2	-11%	33	-9%
SMILES	Cycloheximide cs	FMDV inh	Shiga inhibitor	Sm TGR inh
CCN1CCN(Cc2c(O)ccc3c(=O)c(Oc4ccccc4Cl)c(C(F)(F)F)oc23)CC1	nt	-28%	nt	-25%
CCCC(=O)C1=C(c2ccc(C)cc2)N(C(=O)CCC)n2cnnc2S1	nt	-21%	nt	-2%
CC1CC(=O)C2=C(C1)Nc1ccccc1N=C2 (stereo not given)	-3	-2%	-21	0%
CC(=O)OCC1=C(C(=O)O)N2C(=O)C(NC(=O)c3ccc(F)cc3)C2SC1 (stereo not given)	-1	-1%	-5	?
COc1ccc(NC(=O)C(=O)NCCc2csc(-c3ccc(Cl)cc3)n2)cc1OC	nt	-30%	nt	5%
CC(/C=N/NC(=O)CSc1nnc(SCc2ccccc2)s1)=C\c1ccco1	14*	3%	6	?
Cc1c(NC(=O)c2cc3ccccc3oc2=O)c(=O)n(-c2ccccc2)n1C	42*	nt	86*	-9%
CCOc1ccccc1CNCCCSc1nnnn1C	nt	3%	nt	-6%
COCCCN1C(=O)c2ccccc2CC1(C)C(=O)NC1CCCCC1 (stereo not given)	nt	27%	nt	7%
C/C=C(/C)C(=O)OC1c2c(ccc3ccc(=O)oc23)OC(C)(C)C1OC(=O)/C(C)=C\C (stereo not given)	-4	28µM*	-7	-27%
CCN(CC(=O)Nc1ccc2c(c1)OCCO2)C(=O)c1cccc(OCC(C)C)c1	16*	1%	32	?
Cc1ccc(S(=O)(=O)N2CCN(C(=O)CSc3ccc(F)cc3)CC2)cc1	-1	-11%	8	-2%
O=C1CCC(C(=O)Nc2cccc(Oc3ccccc3)c2)=NN1	15*	11%	16	0%
Cc1cc(N)n2ncc(-c3ccc(F)cc3)c2n1	50*	47%	68*	-11%
